An excerpt weighted towards active compounds, which were near 4% of everything screened.
NALP3 yeast inh: blocks the NALP3 inflammasome reconstituted in yeast. Yeast reconstituted NLRP3/ASC/caspase-1, beta-gal luminescence, 24 h. inhibition, % at 10 µM. 330,000 tested, 0.39% active;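 active = inhibition of 50% or more; inactive = inhibition below 50%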;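 also: plate controls were induced DMSO wells for no effect and uninduced yeast grown without galactose for full effect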
tim10-1 inh: inhibits growth of tim10-1 mutant yeast; S. cerevisiae tim10-1 ts strain growth, BacTiter-Glo, 24 h; inhibition, % at 20 µM; 330,000 tested, 2.2% active; AID 463190;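 active = inhibition of at least 40%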;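 also: mutant grown at 25 °C; 0% = DMSO wells with yeast and 100% = wells holding no yeast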
TIM10 inh: TIM10 yeast growth inhibition. inhibition, % at 10 µM. S. cerevisiae TIM10 strain growth, BacTiter-Glo luminescence, 24 h. 330,000 tested, 1.4% active;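 active = inhibition of 40% or more at the single tested concentration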;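 also: wild-type TIM10 isogenic control strain grown at permissive 25 °C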
tim23-1 inh: growth inhibitors of tim23-1 mutant yeast; S. cerevisiae tim23-1 growth, BacTiter-Glo luminescence, 24 h; inhibition, % at 20 µM; 330,000 tested, 1.3% active; AID 463212;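 active = growth inhibition of the mutant yeast at or above 50%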;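 also: temperature-sensitive mutant grown at 25 °C; plate controls were DMSO-treated mutant yeast for no effect and medium wells lacking yeast for full effect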
NALP1 inh: blocks the NALP1 inflammasome reconstituted in yeast | AID 2071 | S. cerevisiae NALP1/ASC/caspase-1 growth, X-gal OD620, 72 h | inhibition, % at 10 µM | 280,000 tested, 0.61% active; in the data active = inhibition mostly above about 24%, no sharp cut-off; inactive = mostly below about 32%
tim10-1 conf: tim10-1 yeast growth inhibition, confirmed; shares compounds with tim10-1 inh; S. cerevisiae tim10-1 ts strain growth, BacTiter-Glo, 24 h; inhibition, % at 20 µM; 7,400 tested, 56% active;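 active = inhibition of yeast growth at or above a set limit in either of two repeat tests at 20 µM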;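 also: tim10-1 mutant grown at permissive 25 °C to find synthetic lethal compounds; 0% = DMSO yeast wells and 100% = medium wells without yeast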
tim10 confirm: confirmation of TIM10 yeast growth inhibitors; shares compounds with TIM10 inh; S. cerevisiae tim10 strain growth, BacTiter-Glo luminescence, 24 h; inhibition, % at 10 µM; 4,600 tested, 63% active; AID 463215;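 active = inhibition of yeast growth at or above a set limit in either of two replicates at 10 µM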;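 also: this counterscreen used the strain with wild-type TIM10; 0% = yeast with DMSO and 100% = medium wells lacking yeast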
* = called active by the depositor; . = not tested or not shown.

SMILES	NALP3 yeast inh	tim10-1 inh	TIM10 inh	tim23-1 inh	NALP1 inh	tim10-1 conf	tim10 confirm
O=C(COc1ccc(Cl)cc1Cl)NNC(=S)NCc1ccco1	10	46*	50*	28	-11	37*	40*
Cn1cc(Cl)c(C(=O)OCC(=O)Nc2ccc(S(N)(=O)=O)cc2)n1	2	-19	-16	2	16	.	.
COc1ccc(OC)c(S(=O)(=O)n2nnc3ccccc32)c1	3	19	18	3	7	.	.
Cc1cccn2c(=O)c(C(=O)NC3CCCCC3C)c(O)nc12 (stereo not given)	24	-23	-36	34	.	.	.
O=C(NC1CCCC1)C(c1ccc(Cl)cc1)N(Cc1ccc(F)cc1)C(=O)CCl (stereo not given)	-3	49*	47*	46	23	40*	-1
Cc1cccc(NC(=O)c2cc3n(n2)C(C(F)(F)F)CC(c2ccc4c(c2)OCO4)N3)c1 (stereo not given)	21	41*	62*	42	5	47*	60*
CCOc1ccc(/C=C2\SC(N3CCc4ccccc4C3)=NC2=O)cc1	11	47*	54*	28	26	35*	19
CC(=O)c1nc2ccccc2n1S(=O)(=O)c1ccc(Cl)cc1	-3	14	-7	-5	2	.	.
O=C(Cn1c2ccc(F)cc2c2nc3n(c(=O)c21)CCS3)Nc1ccccc1F	0	51*	52*	17	-6	44*	42*
NC(=O)c1nc(-c2ccco2)nc2c1[nH]c(=O)n2-c1ccc(Cl)c(Cl)c1	15	-2	11	-15	.	.	.
COc1cc2c(cc1NS(=O)(=O)N1CCCC1)oc1ccccc12	-34	43*	47*	37	18	29	43*
CCCN(CCC)C(=S)NC(=O)c1ccc(-c2ccccc2)cc1	38	42*	44*	32	22	16	42*
Fc1ccc(Oc2ccnc(Cl)n2)c(Cl)c1	-16	-3	-9	-23	.	.	.
COc1ccc(CN(Cc2ccccn2)C(=O)CN2C(=O)COc3ccccc32)cc1	2	26	14	32	2	.	.
O=C(CCS(=O)(=O)c1ccccc1)N(CCCN1CCOCC1)c1nc2ccccc2s1	49	48*	53*	42	.	31	64*
Cn1cccc1/C=N/n1c(-c2ccccc2)n[nH]c1=S	34	10	32	26	7	.	.
O=C(Oc1ccc(=O)n(-c2ccccc2)n1)c1ccc(F)cc1	10	10	21	12	-25	.	.
O=C1N/C(=C\c2ccc(O)cc2)C(=O)c2ccccc21	7	55*	48*	40	5	42*	36*
Cc1nn(Cc2ccc(C(=O)NN)cc2)c(C)c1Cl	9	19	1	36	2	.	.
Cc1sc2nc(COC(=O)c3cccc(S(=O)(=O)N(C)c4ccccc4)c3)[nH]c(=O)c2c1C	-2	10	7	16	3	.	.
COC(=O)/C=C1\OC(c2ccccc2)=CC1=O	-9	42*	40*	39	-37	29	32*
O/N=C/c1cc(Cl)ccc1OCc1cccc2ccccc12	18	63*	44*	48	8	24	50*
CCOc1ccc(-n2ccnc(SCC(=O)Nc3ccc(OC)cc3OC)c2=O)cc1	15	27	15	9	.	.	.
Cc1cc(NC(=O)C2CC2)ncc1NC(=O)C12CC3CC(CC(C3)C1)C2	16	54*	48*	48	14	40*	-21
COc1ccc(N2C(=O)c3ccccc3C(C)(C)C2=O)cc1	15	23	27	45	14	.	.
COc1ccc(CN2[C@@H](CC(C)=O)c3ccc(/C=C/C(C)=O)cc3S2(=O)=O)cc1	10	55*	55*	48	.	51*	55*
CSc1ccc(C(=O)C2CCCN(C(=O)CCc3c(C)nn(C)c3C)C2)cc1 (stereo not given)	12	8	7	21	10	.	.
